# A selection: hits, their analogues and other compounds. The true share with any hit is near 0.51%.
# E coli growth-1: reduces bacterial viability in AddAB counter-screen. inhibition, % at 11.9 µM. E. coli V3065 growth, OD600 absorbance, 18 h. 330,000 tested, 0.27% active;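 active means inhibition above the campaign's mean inhibition across all tested compounds plus 3 SD, cut at about 9.9% in these data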;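 further: uninfected addAB+ strain grown without phage in ampicillin broth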
# phage Ecoli inh: E. coli growth loss with phage present; inhibition, % at 11.9 µM; 360,000 tested, 0.26% active; AID 651602; growth absorbance; in the data active means inhibition above about 11%
# Tat transport: blocks Tat-dependent protein export in E. coli | AID 488895 | E. coli MC4100 TorA-mCherry Tat export, fluorescence | inhibition, % at 10 µM | 340,000 tested, 0.036% active;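 active means mean replicate inhibition at least 50% and at least half of replicates individually reaching 50%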;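 further: exported cargo escapes ClpAP degradation while cytoplasmic cargo is degraded and loses fluorescence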
# AddAB inh: less growth of phage-infected E. coli with AddAB | E. coli expressing H. pylori AddAB, absorbance growth | inhibition, % at 11.9 µM | 330,000 tested, 0.29% active; in the data active means inhibition above about 12%
# E coli growth-2: inhibitors of Escherichia coli growth; 330,000 tested, 0.21% active; OD600, 23 h; stronger effect = lower value; OD600 absorbance (no concentration beside the values); AID 1053175;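 active means OD600 absorbance below the run mean of sample wells minus 3.6 SD, in any replicate, cut at about 0.56 in these data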
# AddAB confirm: confirmation screen: growth loss of phage-infected E. coli expressing H. pylori AddAB; AID 488942; 880 tested, 64% active; shares compounds with AddAB inh; inhibition, % at 11.9 µM; E. coli V3065 expressing H. pylori AddAB, T4 phage, OD; T4 phage with gene 2 nonsense mutations;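 active means mean inhibition above a set limit taken from the earlier primary screen, cut at about 13% in these data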;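 further: higher means less bacterial growth since AddAB block lets phage replicate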
# RecBCD counter: reduces growth of phage-infected RecBCD+ E. coli, AddAB inhibitor counter-screen; 880 tested, 73% active; inhibition, % at 11.9 µM; AID 488955; shares compounds with AddAB inh; E. coli V66 + mutant T4 phage, OD growth;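 active means mean inhibition above the mean of solvent-only control wells plus 3 SD, cut at about 4% in these data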;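 further: optical density read after an 18 h incubation at 37 °C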
# bact viab count: reduces bacterial viability, AddAB inhibitor counter-screen; shares compounds with AddAB inh; absorbance (AddAB counterscreen); inhibition, % at 11.9 µM; 880 tested, 35% active; AID 488956; in the data active means inhibition above about 25%
# RecBCD conf: confirmation: growth loss of phage-infected RecBCD+ E. coli (RecBCD inhibitor screen); shares compounds with phage Ecoli inh; 890 tested, 45% active; inhibition, % at 11.9 µM; E. coli V66 + T4 2- phage, growth OD;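 active means mean inhibition over triplicates exceeding the hit threshold derived in the original primary screen, cut at about 11% in these data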
# Ecoli viability: counter-screen for RecBCD inhibitors: inhibitors of bacterial viability. shares compounds with phage Ecoli inh. E. coli viability, absorbance (OD) growth. inhibition, % at 11.9 µM. 890 tested, 29% active; in the data active means inhibition above about 20%;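 further: E. coli strain V66 grown with compound alone and no phage infection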
# AddAB phage OD: growth loss of phage-infected AddAB E. coli, RecBCD counter-screen | shares compounds with phage Ecoli inh | E. coli expressing H. pylori AddAB + T4 phage, OD growth; gene 2 mutant T4, recBCD-deleted host | inhibition, % at 11.9 µM | 890 tested, 45% active | AID 651984;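 active means mean inhibition above the solvent-only control wells' mean plus 3 SD, cut at about 22% in these data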;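 further: higher means less bacterial growth from phage killing when AddAB is blocked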
# Numbers stand for hits; . = inactive; / = no result shown.
SMILES,E coli growth-1,phage Ecoli inh,Tat transport,AddAB inh,E coli growth-2,AddAB confirm,RecBCD counter,bact viab count,RecBCD conf,Ecoli viability,AddAB phage OD
Cc1ccc(C)c(NC(=O)NNC(=O)c2cc3ccccc3cc2O)c1,.,13.9,.,14.0,.,.,6.9,.,.,.,.
Cn1c(-c2ccccc2)c(C=NNC(=O)c2ccc(O)cc2)c2ccccc21,/,/,/,/,.,/,/,/,/,/,/
COc1ccc(N(CC(=O)Nc2cccc(C)c2C)S(=O)(=O)c2c(C)n[nH]c2C)cc1,.,.,.,.,.,/,/,/,/,/,/
Cc1ccc(-c2nc3c(Cl)cc(Cl)cc3c(=O)n2O)cc1,14.8,12.2,.,12.3,.,15.9,14.4,.,.,.,.
COc1ccc(S(=O)(=O)N2CCOC2CNC(=O)C(=O)NCCc2ccccc2)cc1OC (centres undefined),.,.,.,.,.,/,/,/,/,/,/
CCCCNC(=O)O[C@@H]1C[C@H]2CCCC(=O)N3CC[C@@H](C1)[C@@H]23,.,.,.,.,/,/,/,/,/,/,/
CCCS(=O)(=O)c1c(S(=O)(=O)CCC)c2c(C)cccn2c1C(N)=O,.,.,.,.,.,/,/,/,/,/,/
Oc1ccc2ccccc2c1N=Nc1ccccn1,31.2,27.4,.,25.7,.,27.4,24.5,.,23.5,26.6,30.2
Cc1cc(C)c(C)c(S(=O)(=O)N2CCC(C(=O)NNC(=O)c3ccccc3O)CC2)c1C,.,12,.,15,.,.,8.1,.,.,.,.
COC(=O)CC1C(C(=O)OC)ON2OC(C(=O)OC)C(C(=O)OC)C12 (centres undefined),.,.,.,.,.,/,/,/,/,/,/
CCCOc1ccc(C=NNC(=S)Nc2ccccc2[N+](=O)[O-])c(O)c1,/,/,/,/,.,/,/,/,/,/,/
N=C(N)SCc1ccc(Cl)cc1Cl,68,72,.,82,0.12,86,66,89,68,69,90
Oc1ccc(Cl)cc1CNCc1ccc(Cl)cc1,.,.,.,.,.,/,/,/,/,/,/
Cc1ccsc1C=C(C(=O)c1ccc(OC(C)C)cc1)c1nc2ccccc2o1,/,/,/,/,.,/,/,/,/,/,/
COC(=O)c1scc(C)c1NN=C(C)c1ccc(F)cc1F,/,/,/,/,.,/,/,/,/,/,/
Nc1ncc(-c2ccc([N+](=O)[O-])cc2)cn1,38,38,.,39,/,44,37,48,35,41,51
CC(C)C[C@@H]1CN=C(N)N1C[C@@H]1CCCN1C[C@H](C)N1C[C@@H](Cc2ccccc2)N(CCc2ccc(Cl)c(Cl)c2)C1=N,.,/,.,.,/,/,/,/,/,/,/
CC(C)n1ncc2c(C(=O)O)cc(C3CC3)nc21,.,.,.,.,.,/,/,/,/,/,/
Cc1sc2ncnc(NC(Cc3c[nH]c4ccccc34)C(=O)O)c2c1C (centres undefined),/,/,/,/,.,/,/,/,/,/,/
CN(C)CCCNC(=O)c1ccc(-c2cc(O)c3ncccc3c2)cc1,.,.,.,.,.,/,/,/,/,/,/
N/C(=N\OC(=O)Nc1ccccc1)c1ncc([N+](=O)[O-])s1,.,.,.,.,/,/,/,/,/,/,/
CCC(C)C1CN(C(C)CN2CCCC2CN2C(N)=NCC2Cc2ccccc2)C(=N)N1CCc1ccc(Cl)c(Cl)c1 (centres undefined),/,/,/,/,.,/,/,/,/,/,/
COCCN=c1scc(-c2cccs2)n1/N=C/c1ccc(O)c(O)c1O,12,15,.,15,/,14,11,.,.,.,.
NCCCCC(N)c1nnc(C(CCC(=O)O)NC(=O)C2CCNCC2)o1 (centres undefined),/,/,/,/,.,/,/,/,/,/,/
CCCCC(=O)NC(c1ccccc1OC)c1ccc2cccnc2c1O (centres undefined),33,34,.,32,.,30,28,27,21,25,32
Cc1ccc(C(C)C)c(OCc2ccc(C(=O)N/N=C/c3cccc(O)c3O)cc2)c1,14,22,.,16,/,16,16,.,.,.,.
Nc1c(Cl)ncnc1N/N=C/c1ccnc2ccccc12,.,.,.,.,/,/,/,/,/,/,/

# Screens (PubChem BioAssay)
